Measurements published in PubChem BioAssay (NCATS).
Results filed as inconclusive are left out. Calls of active or inactive are those of the source. Calls follow the shape of the dose curve; as a rule, active = well fitted inhibition curve with a large enough effect; inconclusive = small, poorly fitted or top-dose-only effect; inactive = flat fitted curve, though single readings scatter.

Tests used:
[1] = qHTS profiling for inhibitors of Plasmodium falciparum proliferation (AID 504749); also: nearly all actives have a fitted effect of over 60% in size;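 as to activity, negative = inhibition: 0% = DMSO vehicle and full inhibition = artemisinin control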; conditions: P. falciparum in erythrocytes, SYBR Green DNA, 72 h
Procedure, shortened: (§1)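 P. falciparum-infected erythrocytes (0.3% parasitemia, 2.5% hematocrit) incubated with compound 72 h at 37 C, 5% CO2. Parasite DNA detected by SYBR Green after lysis, overnight at room temperature; normalised to 0.29 uM artemisinin and DMSO.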

3D7 = test: as above; conditions: P. falciparum in erythrocytes, SYBR Green DNA, 72 h; series mostly up to 28.7 µM
Procedure, shortened: as §1

7G8 = test: as above; conditions: P. falciparum in erythrocytes, SYBR Green DNA, 72 h; series mostly up to 28.7 µM
Procedure, shortened: as §1

AA1029 = test: as above; conditions: P. falciparum in erythrocytes, SYBR Green DNA, 72 h; series mostly up to 28.7 µM
Procedure, shortened: as §1

ATS189 = test: as above; conditions: P. falciparum in erythrocytes, SYBR Green DNA, 72 h; series mostly up to 28.7 µM
Procedure, shortened: as §1

ATS95 = test: as above; conditions: P. falciparum in erythrocytes, SYBR Green DNA, 72 h; series mostly up to 28.7 µM
Procedure, shortened: as §1

C2A = test: as above; conditions: P. falciparum in erythrocytes, SYBR Green DNA, 72 h; series mostly up to 28.7 µM
Procedure, shortened: as §1

CP185 = test: as above; conditions: P. falciparum in erythrocytes, SYBR Green DNA, 72 h; series mostly up to 28.7 µM
Procedure, shortened: as §1

CP191 = test: as above; conditions: P. falciparum in erythrocytes, SYBR Green DNA, 72 h; series mostly up to 28.7 µM
Procedure, shortened: as §1

CP192 = test: as above; conditions: P. falciparum in erythrocytes, SYBR Green DNA, 72 h; series mostly up to 28.7 µM
Procedure, shortened: as §1

CP194 = test: as above; conditions: P. falciparum in erythrocytes, SYBR Green DNA, 72 h; series mostly up to 28.7 µM
Procedure, shortened: as §1

CP201 = test: as above; conditions: P. falciparum in erythrocytes, SYBR Green DNA, 72 h; series mostly up to 28.7 µM
Procedure, shortened: as §1

CP203 = test: as above; conditions: P. falciparum in erythrocytes, SYBR Green DNA, 72 h; series mostly up to 28.7 µM
Procedure, shortened: as §1

CP211 = test: as above; conditions: P. falciparum in erythrocytes, SYBR Green DNA, 72 h; series mostly up to 28.7 µM
Procedure, shortened: as §1

CP215 = test: as above; conditions: P. falciparum in erythrocytes, SYBR Green DNA, 72 h; series mostly up to 28.7 µM
Procedure, shortened: as §1

AS120 = test: as above; conditions: P. falciparum in erythrocytes, SYBR Green DNA, 72 h; series mostly up to 28.7 µM
Procedure, shortened: as §1

CP217 = test: as above; conditions: P. falciparum in erythrocytes, SYBR Green DNA, 72 h; series mostly up to 28.7 µM
Procedure, shortened: as §1

[2] = at 28.7 µM (top of the series), parasite line A
[3] = at 28.7 µM (top of the series), parasite line B
Potency is read from the fitted curve at half-maximal effect.

CN1C(=O)CN2CCc3ccccc3C2c2cc(Cl)ccc21 (stereo unspecified)
active: Potency (7G8) 12.6 µM
inactive: activity, negative = inhibition [1, 2] -10.8% | activity, negative = inhibition [1, 3] -17.4% | Potency (3D7) | Potency (AA1029) | Potency (ATS189) | Potency (ATS95) | Potency (C2A) | Potency (CP185) | Potency (CP191) | Potency (CP192) | Potency (CP194) | Potency (CP201) | Potency (CP203) | Potency (CP211) | Potency (CP215)

CC1(C)C(C=C(Cl)Cl)C1C(=O)OCc1cccc(Oc2ccccc2)c1 (stereo unspecified)
inactive: activity, negative = inhibition [1, 2] -2.63% | activity, negative = inhibition [1, 3] -6.77% | Potency (3D7) | Potency (AA1029) | Potency (AS120) | Potency (ATS189) | Potency (ATS95) | Potency (C2A) | Potency (CP185) | Potency (CP191) | Potency (CP192) | Potency (CP194) | Potency (CP201) | Potency (CP203) | Potency (CP211) | Potency (CP215) | Potency (CP217)

Cc1c(C)c2c(c(C)c1O)CC[C@@](C)(CCC[C@@H](C)CCC[C@@H](C)CCCC(C)C)O2
inactive: activity, negative = inhibition [1, 3] 18% | Potency (3D7) | Potency (7G8) | Potency (AA1029) | Potency (ATS189) | Potency (ATS95) | Potency (C2A) | Potency (CP185) | Potency (CP191) | Potency (CP192) | Potency (CP194) | Potency (CP201) | Potency (CP203) | Potency (CP211) | Potency (CP215) | Potency (CP217)

CC(C)N=c1cc2n(-c3ccc(Cl)cc3)c3ccccc3nc-2cc1Nc1ccc(Cl)cc1
inactive: activity, negative = inhibition ([1]; at 12.8 µM (top of the series), parasite line A) -13.2% | activity, negative = inhibition ([1]; at 12.8 µM (top of the series), parasite line B) -1.3% | Potency (AA1029) | Potency (AS120) | Potency (ATS189) | Potency (ATS95) | Potency (C2A) | Potency (CP185) | Potency (CP191) | Potency (CP194) | Potency (CP201) | Potency (CP203) | Potency (CP211) | Potency (CP215) | Potency (CP217)
active: Potency (7G8) 3.98 µM

CCCCCCOc1ccc(C(=N)N(CCCC)CCCC)c2ccccc12
active: Potency ([1]; parasite line A) 7.08 µM | Potency (3D7) 5.01 µM | Potency (7G8) 4.47 µM | Potency (ATS189) 10 µM | Potency (C2A) 11.2 µM | Potency (CP185) 10 µM | Potency (CP191) 4.47 µM | Potency (CP192) 19 µM | Potency (CP201) 16.9 µM | Potency (CP217) 7.94 µM

C[C@H]1C[C@H]2[C@@H]3CCC4=CC(=O)C=C[C@]4(C)[C@@]3(F)[C@@H](O)C[C@]2(C)[C@@]1(O)C(=O)CO
inactive: activity, negative = inhibition [1, 2] 15.5% | activity, negative = inhibition [1, 3] 5.52% | Potency (3D7) | Potency (AA1029) | Potency (AS120) | Potency (ATS189) | Potency (ATS95) | Potency (C2A) | Potency (CP185) | Potency (CP191) | Potency (CP192) | Potency (CP194) | Potency (CP201) | Potency (CP203) | Potency (CP211) | Potency (CP215) | Potency (CP217)

O=CCCCC=O
active: Potency (7G8) 10 µM
inactive: activity, negative = inhibition [1, 2] -0.127% | activity, negative = inhibition [1, 3] 0.568% | Potency (3D7) | Potency (AA1029) | Potency (AS120) | Potency (ATS95) | Potency (C2A) | Potency (CP185) | Potency (CP191) | Potency (CP192) | Potency (CP194) | Potency (CP201) | Potency (CP203) | Potency (CP211) | Potency (CP215) | Potency (CP217)

CCCCC(CC)COC(=O)CC(C(=O)OCC(CC)CCCC)S(=O)(=O)O (stereo unspecified)
inactive: Potency (CP192) | Potency (CP194) | Potency (CP201) | Potency (CP203) | Potency (CP211) | Potency (CP215)

O=S(=O)(O)O
inactive: activity, negative = inhibition [1, 2] -14.8% | activity, negative = inhibition [1, 3] 2.3% | Potency (7G8) | Potency (AA1029) | Potency (AS120) | Potency (ATS189) | Potency (ATS95) | Potency (C2A) | Potency (CP185) | Potency (CP191) | Potency (CP192) | Potency (CP194) | Potency (CP201) | Potency (CP203) | Potency (CP211) | Potency (CP217)
